Measurements published in PubChem BioAssay (NCATS).
Inconclusive results are not listed. Values without a mark were called inactive. The source made the active and inactive calls. Calls follow the shape of the dose curve; as a rule, active = well fitted activation curve with a large enough effect; inconclusive = small, poorly fitted or top-dose-only effect; inactive = no such curve, though single readings can be large or run the other way.

Biological target: Cellular tumor antigen p53 (Homo sapiens) (UniProt P04637)
Assay: Primary qHTS for small molecule compounds that upregulate eGFP-tagged delta133p53alpha (in N-terminal) cells. (AID 2060322); also: nearly all actives have a fitted effect of over 75% in size;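 as to activation: series mostly up to about 56 µM; 0% = DMSO vehicle and 100% = reference activator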
Details: NCI-H358 eGFP-delta133p53alpha fluorescence, 24 h; activation: stronger effect = higher value
Outline: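 NCI-H358 cells pre-induced 24 h with 10 ng/ml doxycycline for eGFP-delta133p53alpha, plated dox-free and exposed 24 h at 37C to titrated compounds. Fixed, Hoechst-stained; gated GFP peak intensity by laser scanning cytometry, normalized to DMSO (0%) and 57.5 uM 5-azacytidine (100%).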
Potency is read from the fitted curve at half-maximal effect.

Cellular tumor antigen p53 (Homo sapiens), sequence (P04637 whole entry, looked up): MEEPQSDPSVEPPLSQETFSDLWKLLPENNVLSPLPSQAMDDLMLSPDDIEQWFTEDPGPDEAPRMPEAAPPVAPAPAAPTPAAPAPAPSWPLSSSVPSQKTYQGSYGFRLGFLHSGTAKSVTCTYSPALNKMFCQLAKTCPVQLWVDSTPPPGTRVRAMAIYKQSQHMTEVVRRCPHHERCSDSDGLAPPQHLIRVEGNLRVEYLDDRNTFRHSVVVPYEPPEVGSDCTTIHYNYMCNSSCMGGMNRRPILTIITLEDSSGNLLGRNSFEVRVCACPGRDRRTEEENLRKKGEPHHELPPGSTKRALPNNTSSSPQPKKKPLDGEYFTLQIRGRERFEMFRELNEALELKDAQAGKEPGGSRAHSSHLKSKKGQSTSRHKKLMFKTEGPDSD

Structure (SMILES) | activation | Potency
CCCN(CCC)S(=O)(=O)c1ccc(C(=O)O)cc1 | 8.47% | 
C[C@H]1C[C@@H]2[C@@H]([C@@H](O)C[C@@]3(C)[C@H]2CC[C@]3(O)C(=O)CO)[C@@]2(C)C=CC(=O)C=C12 | -16.2% | 
Cc1c(-c2cccc3c(CCCOc4cccc5ccccc45)c(C(=O)O)n(Cc4cccnc4)c23)c(COc2ccc(N3CCN([S+](=O)([O-])N(C)C)CC3)cc2)nn1C | -39.2% | 
CCOC(=O)O[C@]1(C(=O)OCCl)CC[C@@H]2[C@H]3CCC4=CC(=O)C=C[C@]4(C)[C@@H]3[C@@H](O)C[C@@]21C | -2.28% | 
COC(=O)N[C@H](C(=O)N1CCC[C@@H]1c1ncc(-c2ccc(-c3ccc(-c4cnc([C@@H]5CCCN5C(=O)[C@@H](NC(=O)OC)C(C)C)[nH]4)cc3)cc2)[nH]1)C(C)C | 77.3% | 
CCCSc1ccc2nc(NC(=O)OC)[nH]c2c1 | 6.69% | 
O=C1NC(=O)C(=Cc2ccc3nccc(-c4ccncc4)c3c2)S1 | 3.34% | 
COc1cc(C)c(C=CC(C)=CC=CC(C)=CC(=O)O)c(C)c1C | 21.4% | 
CCCCCN(CCCOC)C(=O)C(CCC(=O)O)NC(=O)c1ccc(Cl)c(Cl)c1 (stereo not given) | -18.6% | 
CCN(CC)c1ccc(C(=C2C=CC(=[N+](CC)CC)C=C2)c2cc(S(=O)(=O)O)ccc2S(=O)(=O)[O-])cc1 | -8.47% | 
C/C(=N/NC(=O)c1ccncc1)C(=O)O | 7.34% | 
CCOC(=O)c1cc(=O)c2c(OCC(COc3cccc4oc(C(=O)OCC)cc(=O)c34)OC(=O)[C@@H](N)CCCCN)cccc2o1 |  | 27.6 µM (active)
NC[C@H]1O[C@H](O[C@H]2[C@H](O[C@@H]3O[C@H](CO)[C@@H](O)[C@H]3O)C(O)[C@H](N)C[C@@H]2N)[C@H](N)[C@@H](O)[C@@H]1O (stereo not given in full) | 0% | 
NS(=O)(=O)c1cc(-c2nn[nH]n2)c(NCc2cccs2)cc1Cl | 5.02% | 
C=C1C(=O)OC2C=C(C)CCC=C(C)CCC12 (stereo not given) | 22% | 
C/C=C(/C(=C/C)c1ccc(O)cc1)c1ccc(O)cc1 | 15.1% | 
CNC(=O)CN(CCN(CCN(CC(=O)[O-])CC(=O)NC)CC(=O)[O-])CC(=O)[O-].O.[Gd+3] | 0.837% | 
CC(C)c1cc2c(cc1S(=O)(=O)O)[C@@]1(C)CCC[C@@](C)(C(=O)O)[C@@H]1CC2 | -22% | 
COc1ccc(-c2ccc(-c3cn(C(=O)N4CCCCC4c4ccccc4)nn3)cc2)cc1 (stereo not given) | -8.11% | 
Nc1ccc(S(=O)(=O)Nc2cnc3ccccc3n2)cc1 | -24.3% | 

Structure (SMILES) | activation | Potency
O=C(O)Cn1cnnn1 | -6.21% | 
OCc1ccccn1 | 8.37% | 
CC(CC1c2ccccc2CCc2ccccc21)CN(C)C (stereo not given) | -10% | 
CN=C(N)NC(=O)Nc1c(C)cccc1C | 5.86% | 
CC(=O)CC/C=C(\C)CC/C=C(\C)CC/C=C(\C)CCC=C(C)C | -15.3% | 
Nc1ncnc2c1ncn2Cc1c(F)cccc1Cl | -17.6% | 
Oc1ccc(C(O)CNCCCCCCNCC(O)c2ccc(O)c(O)c2)cc1O (stereo not given) | 2.82% | 
Cn1cc[nH]c1=S | -1.69% | 
CCc1cccc2c(CCO)c[nH]c12 | -27.7% | 
Cc1nc(NC(=O)N2CCC[C@@H]2C(N)=O)sc1-c1ccnc(C(C)(C)C(F)(F)F)c1 | -9.38% | 
CCN(CC)CCOc1ccc(C(O)(Cc2ccc(Cl)cc2)c2ccc(C)cc2)cc1 (stereo not given) | -6.69% | 
CC1CCCCN1CCCOC(=O)c1ccc(OC2CCCCC2)cc1 (stereo not given) | -7.53% | 
O=C(O)Cn1c(=O)n(Cc2ccc(Br)cc2F)c(=O)c2ccc(Cl)cc21 | -5.08% | 
CCOc1ccc(NC(C)=O)cc1 | 7.53% | 
CC(C)(c1ccc(O)cc1)c1ccc(O)cc1 | -17.5% | 
CC(=O)NCc1c(I)c(NC(C)=O)c(I)c(C(=O)O)c1I | 16.4% | 
CCCN1CCCC[C@H]1C(=O)Nc1c(C)cccc1C | 9.6% | 
C[C@H]1O[C@@H](O[C@H]2CC[C@@]3(C)[C@H](CC[C@@H]4[C@@H]3C[C@@H](O)[C@]3(C)[C@@H](C5=CC(=O)OC5)CC[C@]43O)C2)C[C@H](O)[C@@H]1O[C@H]1C[C@H](O)[C@H](O[C@H]2C[C@H](O)[C@H](O[C@@H]3O[C@H](CO)[C@@H](O)[C@H](O)[C@H]3O)[C@@H](C)O2)[C@@H](C)O1 |  | 1.55 µM (active)
O=c1[nH]c2ccccc2c(=O)n1CCCl | 6.21% | 
CC(=O)Oc1ccc(C)cc1 | -17.5% | 
